Bioassay records: PubChem BioAssay, National Center for Advancing Translational Sciences (NCATS)
The list is not random: actives were taken first. Their share in the collection is about 2.2%.
FUS suppressor: FUS proteinopathy suppression in yeast | S. cerevisiae FUS-expressing, growth rescue, OD600, 24 h | Potency, µM (doses to about 76.6 µM), usual class: activators | hit rate 0.24% among 390,000;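 note: plate controls were DMSO vehicle for no effect and reference control for full effect; nearly all actives have a fitted effect of over 55% in size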
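Yeast FUS proteinopathy model; galactose-induced FUS (2%), starting OD 0.005. Cpds in dilution series, 24hr, 30C, 99% humidity. Abs 600 nm growth. Pos ctrl CP55940 (top 92uM final); neg ctrl DMSO.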
aSyn yeast inh: inhibitors of alpha-synuclein toxicity in yeast. Yeast expressing alpha-synuclein, growth rescue, BacTiter-Glo, 24 h. hit rate 0.14% among 370,000. Potency, µM (highest dose often 46.1 µM), for inactives: at the highest dose growth rescue (activation), actives largely listed as activators; note: % of control where 0% means no effect; nearly all actives have a fitted effect of over 65% in size
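Readout is rescue of growth in alpha-synuclein-expressing yeast, so inhibitors of toxicity appear as activators. Growth after 24 hr at 30 deg C in galactose medium is quantified by luminescence.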
TDP43 rescue: inhibitors of TDP-43 toxicity in yeast; TDP-43 expressing yeast growth rescue, BacTiter-Glo, 24 h; AID 652104; Potency, µM (doses to about 46.1 µM), without a hit: top-dose growth rescue (activation), most hits filed as activators; hit rate 1.8% among 410,000; note: % of control where 0% means no effect; nearly all actives have a fitted effect of over 50% in size
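Growth rescue of TDP-43-toxic yeast measured as ATP luminescence (BacTiter-Glo). Cells grown to mid-log in raffinose, induced in galactose at OD600=0.02, exposed to compound 24 hr at 30 deg C.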
Abeta rescue: A-beta toxicity reversal in yeast; yeast expressing A-beta42, growth rescue, OD600, 48 h; response scale: 0% DMSO, 100% iron-clioquinol control; Potency, µM (top dose mostly 46.1 µM), actives largely listed as activators; hit rate 0.063% among 410,000; note: nearly all actives have a fitted effect of over 55% in size
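Growth rescue measured by 600 nm absorbance after 48 h yeast culture at 30 C with compound. Values normalized between DMSO and an equimolar ferric chloride plus clioquinol control.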
Mito fusion yeast: inhibitors of mitochondrial division or activators of mitochondrial fusion; hit rate 0.23% among 320,000; AID 485298; S. cerevisiae fusion-defective mutant growth rescue, CellTiterGlo 48 h; Potency, µM (highest dose often 46.1 µM), without a hit: top-dose growth rescue (activation), hits mostly activators; note: % of control where 0% means no effect; nearly all actives have a fitted effect of over 45% in size
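S. cerevisiae fusion-defective temperature-sensitive mutants (e.g. fzo1-1, mgm1-5) grown 48 h at 37C in YPEG (ethanol/glycerol non-fermentable) medium with 23 nl compound per well; growth rescue read as CellTiterGlo luminescence.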
* = called active by the depositor; i = inactive; ? = inconclusive; / = no result given; ! = a repeat was not active; [ ] = another dose, or the depositor's remark. Calls come from the whole dose curve; as a rule, active = well fitted curve in the direction sought with a large enough effect; inconclusive = small, poorly fitted or top-dose-only effect, or another doubt; inactive = no such curve, though single readings can be large; an effect the other way counts as inactive or inconclusive. Potency is the fitted concentration of half-maximal effect.

SMILES	FUS suppressor	aSyn yeast inh	TDP43 rescue	Abeta rescue	Mito fusion yeast
O=C(O)c1[nH]c2ccccc2c1NS(=O)(=O)c1ccc(F)cc1	i	1.1%	9.2%	i	35.5µM*
Cc1ccc(OCCn2c(-c3ccc(Br)cc3)nc3ccccc3c2=O)cc1C	i	/	0.0%	i	/
C[C@@H]1CN(c2c(F)c(N)c3c(=O)c(C(=O)O)cn(C4CC4)c3c2F)C[C@H](C)N1	/	/	/	/	12.4%
CC(C)Cc1ccc(C(C)C(=O)Nc2ccc(O)cc2)cc1 (configuration not stated)	i	-15.4%	11.2µM*	i	-1.3%
FC(F)(F)c1cccc(CC2CN(Cc3ccccc3)Cc3ccccc3N2c2cc(Cl)cc(Cl)c2)c1 (configuration not stated)	i	-9.5%	3.5%	i	/
Cc1ccc(-c2nc(Cn3c(SCc4ccc(F)cc4)nc4cccnc43)c(C)o2)cc1	i	/	26.3%	i	/
CCOc1c(CNc2nnnn2C)cccc1OC	i	-2.1%	-8.0%	i	1.8%
O=S(=O)(Nc1ccc(C(O)(C(F)(F)F)C(F)(F)F)cc1)c1ccc(Cl)c2nonc12	i	-16.8%	20µM*	i	/
Cc1ccc(O)c(-c2cc3ccccc3[nH]2)c1	i	-4.9%	3.16µM*	i	15.9%
CC(C)C[C@H]1CN=C(Nc2ccccc2)N1CC1CCC(C)CC1 (some centres not stated)	i	0.6%	2.4%	i	-7.1%
CC1CCN(S(=O)(=O)c2ccc3c(c2)CCN3C(=O)Nc2ccc(Br)cc2)CC1	i	/	6.5%	i	/
COc1ccc(C)cc1NC(=O)COC(=O)c1ccc2c(c1)OCO2	i	-11.7%	-2.5%	i	6.6%
Cc1cc(Cl)ccc1NC(=O)CN1C(=O)C(=O)c2ccccc21	i	/	0.0%	i	/
Cc1ccc(-n2c(SCc3nc(-c4ccccc4C)no3)nnc2-c2ccncc2)cc1C	i	/	31.6µM*	i	/
C=CCN1C(=O)[C@@H](CC(=O)N2CCCC2)[C@]2(C(=O)OCC)CCCCC/C=C/12	i	/	/	/	/
COc1ccc(OC)c(NC(=O)CCc2c(C)nc3c(-c4ccccc4)c(C)nn3c2C)c1	?	/	20µM*	i	/
O=C(Cc1c(Cl)cccc1Cl)Nc1ccncc1Cl	i	1.9%	11.2µM*	i	0.5%
Brc1ccc(OCc2nc(-c3ccccn3)n[nH]2)cc1	i	?	15.8µM*	i	-4.1%
Cc1ccc2nc(NC(=O)C3=NN(c4ccccc4)C(=O)CC3)sc2c1	?	-0.7%	15.8µM*	i	29.7%
COc1ccc(OCCSc2nnc3sc4ccccc4n23)cc1	i	12.1%	15.8µM*	i	-1.7%
O=C(Nc1ccc2oc(-c3cccnc3)nc2c1)c1ccc(-c2cccc(OC(F)(F)F)c2)o1	i	/	2.4%	i	/
CCOC(=O)c1nn(-c2ccc(C)cc2)cc1C(=O)c1ccccc1	i	/	12.6µM*	i	-6.8%
COc1ccc(/C=N/NC(=O)c2ccc3c(c2)OCCO3)cc1[N+](=O)[O-]	/	-10.3%	-7.4%	i	-1.9%
CCOc1ccc(NCc2nnc(SCc3ccc(Cl)cc3)n2-c2ccccc2)cc1	/	?	25.1µM*	i	19.8%
COc1ccccc1Nc1nc(C)c(C(=O)Nc2ccccc2)s1	i	-10.4%	-9.7%[0.397 µM]	?	4.7%
SMILES	FUS suppressor	aSyn yeast inh	TDP43 rescue	Abeta rescue	Mito fusion yeast
Cc1ccccc1C(=O)Nc1ccc2nc(Nc3cccc(C(F)(F)F)c3)cc(C)c2c1	i	/	17.8µM*	i	/
CCOC(=O)c1cnc(SC2CC(=O)N(c3ccccc3)C2=O)nc1N (configuration not stated)	i	-4.0%	-9.9%	i	-14.0%
O=C(CSc1nc2c([nH]c3ccccc32)c(=O)n1-c1ccc(F)cc1)N1CCCc2ccccc21	i	-4.7%	-10.6%	i	/
Cc1nc2cc(NCc3nc4ccccc4n3Cc3ccccc3)ccc2n1C	/	-7.9%	-11.3%	i	-0.2%
O=C(Nc1ccc(Cl)cc1)c1ccc2ncsc2c1	i	-19.1%	-6.8%	i	-65.8%
COc1ccc(C=NNC(=O)NN=Cc2ccc(OC)c(OC)c2)cc1OC	i	-3.4%	-14.1%	i	/
Cc1cccc(-n2c(C)cc(C(=O)C(=O)Nc3nncs3)c2C)c1	i	/	?	i	/
Cc1nc(Nc2ccccc2Cl)sc1C(=O)Nc1ccccc1	i	-9.8%	9.7%	i	15.8µM*
CN(C(=S)Oc1ccc(C(=O)Nc2ccccc2)cc1)c1ccccc1	/	0.4%	12.6µM*	i	?
CCOC(=O)N/C(N)=N/c1nc2ccccc2s1	i	/	11.2µM*	i	1.2%
COC(=O)[C@@]1(Cc2ccc(OC)cc2)[C@H]2c3cc(C(=O)N4CCCC4)n(Cc4ccc(S(C)(=O)=O)cc4)c3C[C@H]2CN1C(=O)c1ccccc1	25.1µM*	4.1%	10.9%	i	/
CCCC[C@@H]1Cc2[nH][nH]c(=O)c2[C@H](c2cccc3ccccc23)O1	i	-1.4%	11.2µM*	i	/
Cc1nn(CC(=O)Nc2cccc(C(F)(F)F)c2)c(=O)c2cccn12	i	6.31µM*	0.7%	i	2.9%
O=C(O)c1ccccc1Nc1ccccc1	i	-0.4%	-36.8%	i	23.1µM*!
CCOC(=O)c1cc(S(=O)(=O)Nc2ccc(C)cc2Cl)[nH]n1	i	/	9.7%	i	/
NC[C@@H]1O[C@H](c2ccccc2)Cc2c1ccc(O)c2O	/	4.3%	/	/	16.4µM*
COc1ccc(Cc2nc3ccccc3n2Cc2ccccc2C)cc1	i	/	7.5%	i	/
Cc1ccccc1CS(=O)(=O)c1nnc([C@H](CC(C)C)NC(=O)OC(C)(C)C)o1	i	-29.2%	-63.2%	i	-24.9%
COc1cccc(-c2cnc3c(NC(C)=O)cc(-c4ccccc4OC)cn23)c1	i	6.3%	20µM*	i	/
O=C(N/N=C/c1cc2c3c(c1O)CCCN3CCC2)c1ccccc1O	i	22.4µM*	-35.2%	i	?
O=C(COC(=O)C1CC2CCCC(C1)C2=O)Nc1cccc(F)c1 (configuration not stated)	/	-9.4%	6.1%	i	-0.4%
CCOc1ccc(C(=O)NC(=S)N(Cc2ccccc2)Cc2ccccc2)cc1	i	-4.7%	-5.2%	i	0.1%
Cc1nc(Cl)sc1C(=O)Nc1cccc(Cl)c1	i	15.6%	14.1µM*	i	9.1%
CC1CCCN(c2ccc(C(=O)Nc3ccc4c(c3)OCO4)cc2[N+](=O)[O-])C1 (configuration not stated)	?	11.1%	?	i	17.8µM*
Cc1ccccc1Cn1cc(CCC(=O)NCc2cccc(Br)c2)c2ccccc21	i	/	0.9%	i	/
COc1cc(CN(C)c2ncnc3sccc23)ccc1OC(F)F	i	2.3%	17.8µM*	i	1.1%
CCOC(=O)C1=CCN(S(=O)(=O)c2cccc(Cl)c2)C1c1ccc(Br)cc1 (configuration not stated)	?	20µM*	0.0%	i	/
COc1ccc(-c2cc3nc(C)c(CCC(=O)NCCc4ccc(Cl)cc4)c(C)n3n2)c(OC)c1	i	/	-1.3%	i	/
Cc1ccc(Nc2nc3ccc(C)cc3nc2-n2nc(C)cc2C)c(C)c1	i	/	32.8%	i	/
